# Results: PubChem BioAssay AID1159580 (chemical genetic matrix, 2015)
# Several values for one entry are separate records, joined by “and”; a condition that tells them apart may be missing. Identical values can stand only once. Among all 5,500 compounds or so, about 2,000 (36%) were called active. Another 18% or so got no clear call; they are omitted. The list shows a part of the results. A number with no mark means an inactive call. No stated cut-off is given here; in the data, active means normalized growth mostly below about 0.91 (no sharp cut-off); inconclusive means no clear call, values can overlap the other calls; inactive means mostly above about 0.92.
# Test: chemical genetic growth profiling, strain panel (AID 1159580);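 further: tested at 20 µM; growth read once vehicle control cultures reached saturation at 30 °C; 1 = growth at the plate median or of vehicle wells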
# Conditions: growth OD
smiles,measurement,setting,value
NCCc1ccc(O)cc1,normalized growth,"S. cerevisiae deletion strains, locus YJR075W, strain HOC1, stronger effect = lower value",1.01
same,normalized growth,"S. cerevisiae deletion strains, locus YKL009W, strain mrt4, stronger effect = lower value",0.992
same,normalized growth,"S. cerevisiae deletion strains, locus YKL068W, stronger effect = lower value",0.994
same,normalized growth,"S. cerevisiae deletion strains, locus YKL085W, strain MDH1 (second series), stronger effect = lower value",0.996
same,normalized growth,"S. cerevisiae deletion strains, locus YKL085W, strain MDH1, stronger effect = lower value",0.996
same,normalized growth,"S. cerevisiae deletion strains, locus YKL160W, strain elf1, stronger effect = lower value",1.01
same,normalized growth,"S. cerevisiae deletion strains, locus YKL190W, strain CNB1, stronger effect = lower value",1.01
same,normalized growth,"S. cerevisiae deletion strains, locus YKR001C, strain vps1, stronger effect = lower value",0.978
same,normalized growth,"S. cerevisiae deletion strains, locus YKR026C, strain gcn3, stronger effect = lower value",0.972
same,normalized growth,"S. cerevisiae deletion strains, locus YKR091W, strain srl3, stronger effect = lower value",0.986
same,normalized growth,"S. cerevisiae deletion strains, locus YLL001W, strain dnm1, stronger effect = lower value",0.982
same,normalized growth,"S. cerevisiae deletion strains, locus YLL026W, stronger effect = lower value",0.985
same,normalized growth,"S. cerevisiae deletion strains, locus YLL041C, strain sdh2, stronger effect = lower value",0.978
same,normalized growth,"S. cerevisiae deletion strains, locus YLR027C, strain aat2, stronger effect = lower value",0.984
same,normalized growth,"S. cerevisiae deletion strains, locus YLR039C, strain RIC1, stronger effect = lower value",1.02
same,normalized growth,"S. cerevisiae deletion strains, locus YLR058C, strain SHM2, stronger effect = lower value",1.01
same,normalized growth,"S. cerevisiae deletion strains, locus YLR102C, strain apc9, stronger effect = lower value",0.999
same,normalized growth,"S. cerevisiae deletion strains, locus YLR113W, strain HOG1, stronger effect = lower value",0.973
same,normalized growth,"S. cerevisiae deletion strains, locus YLR221C, strain rsa3, stronger effect = lower value",0.951
same,normalized growth,"S. cerevisiae deletion strains, locus YLR258W, strain gsy2, stronger effect = lower value",0.985
same,normalized growth,"S. cerevisiae deletion strains, locus YLR262C, strain YPT6 (second series), stronger effect = lower value",0.976
same,normalized growth,"S. cerevisiae deletion strains, locus YLR262C, strain YPT6, stronger effect = lower value",1.02
same,normalized growth,"S. cerevisiae deletion strains, locus YLR268W, strain sec22, stronger effect = lower value",0.993
same,normalized growth,"S. cerevisiae deletion strains, locus YLR320W, strain mms22, stronger effect = lower value",0.962
same,normalized growth,"S. cerevisiae deletion strains, locus YLR330W, strain CHS5, stronger effect = lower value",1.01
same,normalized growth,"S. cerevisiae deletion strains, locus YLR342W, strain FKS1 (second series), stronger effect = lower value",1
same,normalized growth,"S. cerevisiae deletion strains, locus YLR342W, strain FKS1, stronger effect = lower value",0.98
same,normalized growth,"S. cerevisiae deletion strains, locus YLR357W, strain rsc2, stronger effect = lower value",0.956
same,normalized growth,"S. cerevisiae deletion strains, locus YLR370C, strain arc18, stronger effect = lower value",0.984
same,normalized growth,"S. cerevisiae deletion strains, locus YLR371W, strain rom2, stronger effect = lower value",0.981
same,normalized growth,"S. cerevisiae deletion strains, locus YLR384C, strain iki3, stronger effect = lower value",0.958
same,normalized growth,"S. cerevisiae deletion strains, locus YLR418C, strain cdc73, stronger effect = lower value",1.02
same,normalized growth,"S. cerevisiae deletion strains, locus YML016C, strain PPZ1, stronger effect = lower value",1
same,normalized growth,"S. cerevisiae deletion strains, locus YML032C, strain rad52, stronger effect = lower value",1.02
same,normalized growth,"S. cerevisiae deletion strains, locus YML120C, strain ndi1, stronger effect = lower value",0.994
same,normalized growth,"S. cerevisiae deletion strains, locus YML124C, strain tub3, stronger effect = lower value",1
same,normalized growth,"S. cerevisiae deletion strains, locus YMR058W, strain fet3, stronger effect = lower value",0.973
same,normalized growth,"S. cerevisiae deletion strains, locus YMR078C, strain ctf18, stronger effect = lower value",0.99
same,normalized growth,"S. cerevisiae deletion strains, locus YMR125W, strain sto1, stronger effect = lower value",0.989
same,normalized growth,"S. cerevisiae deletion strains, locus YMR129W, stronger effect = lower value",0.973
same,normalized growth,"S. cerevisiae deletion strains, locus YMR205C, strain PFK2, stronger effect = lower value",1.01
same,normalized growth,"S. cerevisiae deletion strains, locus YMR223W, strain ubp8, stronger effect = lower value",1.01
same,normalized growth,"S. cerevisiae deletion strains, locus YMR231W, strain pep5, stronger effect = lower value",0.97
same,normalized growth,"S. cerevisiae deletion strains, locus YMR263W, strain SAP30, stronger effect = lower value",1.01 and 1
same,normalized growth,"S. cerevisiae deletion strains, locus YMR307W, strain GAS1, stronger effect = lower value",0.979 and 1.01
same,normalized growth,"S. cerevisiae deletion strains, locus YNL067W, strain RPL9B, stronger effect = lower value",1.01
same,normalized growth,"S. cerevisiae deletion strains, locus YNL071W, strain lat1, stronger effect = lower value",0.989
same,normalized growth,"S. cerevisiae deletion strains, locus YNL153C, strain GIM3, stronger effect = lower value",1.01 and 1.04
same,normalized growth,"S. cerevisiae deletion strains, locus YNL175C, strain NOP13, stronger effect = lower value",1.03
same,normalized growth,"S. cerevisiae deletion strains, locus YNL183C, strain NPR1, stronger effect = lower value",0.953
same,normalized growth,"S. cerevisiae deletion strains, locus YNL197C, strain WHI3, stronger effect = lower value",1
same,normalized growth,"S. cerevisiae deletion strains, locus YNL209W, strain ssb2, stronger effect = lower value",1
same,normalized growth,"S. cerevisiae deletion strains, locus YNL224C, strain SQS1, stronger effect = lower value",1
same,normalized growth,"S. cerevisiae deletion strains, locus YNL233W, strain BNI4, stronger effect = lower value",1
same,normalized growth,"S. cerevisiae deletion strains, locus YNL248C, strain rpa49, stronger effect = lower value",0.856 (active)
same,normalized growth,"S. cerevisiae deletion strains, locus YNL250W, strain rad50, stronger effect = lower value",0.995
same,normalized growth,"S. cerevisiae deletion strains, locus YNL271C, strain bni1, stronger effect = lower value",0.993
same,normalized growth,"S. cerevisiae deletion strains, locus YNL298W, strain CLA4, stronger effect = lower value",1
same,normalized growth,"S. cerevisiae deletion strains, locus YNL307C, strain MCK1, stronger effect = lower value",1.02
same,normalized growth,"S. cerevisiae deletion strains, locus YNL322C, strain KRE1 (second series), stronger effect = lower value",0.992
same,normalized growth,"S. cerevisiae deletion strains, locus YNL322C, strain KRE1, stronger effect = lower value",1 and 0.993
same,normalized growth,"S. cerevisiae deletion strains, locus YNR049C, strain mso1, stronger effect = lower value",0.98
same,normalized growth,"S. cerevisiae deletion strains, locus YNR052C, strain pop2, stronger effect = lower value",0.988
same,normalized growth,"S. cerevisiae deletion strains, locus YOL012C, strain htz1",0.829
same,normalized growth,"S. cerevisiae deletion strains, locus YOL147C, strain pex11, stronger effect = lower value",1
same,normalized growth,"S. cerevisiae deletion strains, locus YOR001W, strain rrp6, stronger effect = lower value",0.927
same,normalized growth,"S. cerevisiae deletion strains, locus YOR061W, strain CKA2, stronger effect = lower value",1.01
same,normalized growth,"S. cerevisiae deletion strains, locus YOR069W, strain VPS5, stronger effect = lower value",1
same,normalized growth,"S. cerevisiae deletion strains, locus YOR070C, strain gyp1, stronger effect = lower value",0.963
same,normalized growth,"S. cerevisiae deletion strains, locus YOR080W, strain dia2, stronger effect = lower value",0.968
same,normalized growth,"S. cerevisiae deletion strains, locus YOR083W, strain WHI5 (second series), stronger effect = lower value",1.03
same,normalized growth,"S. cerevisiae deletion strains, locus YOR083W, strain WHI5, stronger effect = lower value",1.01
same,normalized growth,"S. cerevisiae deletion strains, locus YOR106W, strain vam3, stronger effect = lower value",1.02
same,normalized growth,"S. cerevisiae deletion strains, locus YOR136W, strain idh2, stronger effect = lower value",0.996
same,normalized growth,"S. cerevisiae deletion strains, locus YOR144C, strain elg1, stronger effect = lower value",0.992
same,normalized growth,"S. cerevisiae deletion strains, locus YOR184W, strain ser1, stronger effect = lower value",1
same,normalized growth,"S. cerevisiae deletion strains, locus YOR231W, strain MKK1, stronger effect = lower value",0.963
same,normalized growth,"S. cerevisiae deletion strains, locus YOR265W, strain rbl2, stronger effect = lower value",1
same,normalized growth,"S. cerevisiae deletion strains, locus YOR270C, strain vph1, stronger effect = lower value",0.964
same,normalized growth,"S. cerevisiae deletion strains, locus YOR290C, strain snf2, stronger effect = lower value",1
same,normalized growth,"S. cerevisiae deletion strains, locus YOR316C, strain cot1, stronger effect = lower value",1
same,normalized growth,"S. cerevisiae deletion strains, locus YPL051W, strain arl3, stronger effect = lower value",0.987
same,normalized growth,"S. cerevisiae deletion strains, locus YPL055C, strain LGE1, stronger effect = lower value",1.01
same,normalized growth,"S. cerevisiae deletion strains, locus YPL078C, strain atp4, stronger effect = lower value",0.997
same,normalized growth,"S. cerevisiae deletion strains, locus YPL106C, strain sse1, stronger effect = lower value",0.987
same,normalized growth,"S. cerevisiae deletion strains, locus YPL240C, strain hsp82, stronger effect = lower value",0.976
same,normalized growth,"S. cerevisiae deletion strains, locus YPL241C, strain CIN2, stronger effect = lower value",1.01 and 1
same,normalized growth,"S. cerevisiae deletion strains, locus YPL256C, strain CLN2, stronger effect = lower value",0.953
same,normalized growth,"S. cerevisiae deletion strains, locus YPR119W, strain clb2, stronger effect = lower value",0.992
same,normalized growth,"S. cerevisiae deletion strains, locus YPR141C, strain kar3, stronger effect = lower value",0.996
same,normalized growth,"S. cerevisiae deletion strains, locus YPR163C, strain tif3, stronger effect = lower value",1.01
same,normalized growth,"S. cerevisiae deletion strains, locus YPR167C, strain met16, stronger effect = lower value",1.01
same,normalized growth,"S. cerevisiae deletion strains, strain wtn01, stronger effect = lower value",0.984
same,normalized growth,"S. cerevisiae strains, strain wild type, stronger effect = lower value",1
